The list is not random: actives were taken first. Their share in the collection is about 1.4%.
VHR inh abs: DUSP3 (human) phosphatase inhibition; P51452; recombinant VHR phosphatase, pNPP absorbance; inhibition, % at 13.3 µM; hit rate 0.52% among 290,000; in the data active means inhibition above about 50%
Target sequence (P51452 whole entry, looked up): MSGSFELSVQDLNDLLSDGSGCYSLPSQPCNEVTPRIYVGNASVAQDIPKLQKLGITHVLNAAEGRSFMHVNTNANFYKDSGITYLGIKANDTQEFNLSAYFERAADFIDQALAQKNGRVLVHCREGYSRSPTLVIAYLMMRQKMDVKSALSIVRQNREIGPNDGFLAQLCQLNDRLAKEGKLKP
BJeLR lethal: BJeLR cell viability loss | BJeLR (HRASV12) viability, CellTiter-Glo ATP luminescence, 48 h | inhibition, % (concentration not given with the values) | hit rate 0.17% among 300,000; in the data active means inhibition above about 50%
ugtP null kill: growth inhibition of S. aureus ugtP deletion strain; S. aureus RN4220 ugtP deletion, OD600 growth, 16 h; growth inhibition, % (no concentration beside the values); hit rate 0.54% among 330,000; AID 1259309; in the data active means growth inhibition above about 68%
PrPC TRFRET: inhibitors of human cell surface prion protein PrPC; P04156; TR-FRET read-out; inhibition, % at 13.8 µM; hit rate 0.43% among 370,000; in the data active means inhibition above about 24%
SARS 3CLpro inh-1: SARS-CoV 3CLpro protease inhibition; P0C6X7; recombinant SARS-CoV 3CLpro, quenched FRET peptide cleavage; inhibition, % at 6 µM; hit rate 0.14% among 290,000; in the data active means inhibition above about 12%
RN4220 kill: kills Staphylococcus aureus RN4220; inhibition, % (concentration not given with the values); hit rate 0.33% among 330,000; S. aureus RN4220 growth, OD600, 16 h; in the data active means inhibition above about 85%
SARS 3CLpro inh-2: confirmation of SARS coronavirus 3C-like protease inhibitors. shares compounds with SARS 3CLpro inh-1. QFRET protease activity assay, 3CLpro. hit rate 36% among 380. inhibition, % at 6 µM; in the data active means inhibition above about 13%
A number is an active result; 0 = inactive; - = no result shown.

SMILES	VHR inh abs	BJeLR lethal	ugtP null kill	PrPC TRFRET	SARS 3CLpro inh-1	RN4220 kill	SARS 3CLpro inh-2
CCOC(=O)c1cccc(C2=CC(=O)CC(c3ccc(OC)c(OC)c3)C2)c1 (centres undefined)	-	-	0	-	-	0	-
Nc1ncc(Br)cc1S(=O)(=O)Nc1cc(C(F)(F)F)cc(C(F)(F)F)c1	0	0	-	0	22.6	-	15.2
CC(C=NNC(=O)c1c(Br)cnn1C)=Cc1ccccc1	-	-	0	-	-	0	-
Cc1cc(=O)oc2cc(NC(=O)Cc3ccccc3[N+](=O)[O-])ccc12	0	0	0	0	17.2	0	13.1
CCc1ccc(S(=O)(=O)N=C2C=C(Sc3ncn[nH]3)C(=O)c3ccccc32)cc1	-	-	0	-	-	0	-
Cc1cc2c(cc1C)C(c1ccccc1F)CC(=O)N2 (centres undefined)	0	0	0	0	13	0	0
N#Cc1c(-c2ccccc2)nc(SCC(=O)Nc2ccc(OC(F)(F)Cl)cc2)[nH]c1=O	-	0	0	0	16	0	0
O=C(CCl)N=c1sccn1Cc1ccccc1Cl	0	110.1	0	0	41.3	0	57.9
CCOC1OC(C(=O)Nc2ccccc2)=CC(c2cn(C(C)=O)c3ccccc23)C1CCCO (centres undefined)	-	-	0	-	-	0	-
COCCNC(=O)C(c1ccc(C)o1)N(C(=O)Cn1nnc2ccccc21)c1ccccc1 (centres undefined)	0	0	0	0	13.8	0	0
CCc1cc(=O)oc2c(C)c(OCC(=O)NCCCN3CCOCC3)ccc12	0	0	0	0	0	0	-
COC(=O)C1=C(C)N(Cc2ccccc2)C(=NCCCCO)NC1CCc1ccccc1 (centres undefined)	-	-	0	-	-	0	-
COc1ccccc1C(=O)Nc1nc2ccccc2s1	0	0	-	0	13	-	0
CC(C)Cn1c(=O)c(C(=O)Nc2cnccn2)c(O)c2ccccc21	0	0	0	0	0	0	-
CCN(c1ccccc1)S(=O)(=O)c1nnc(NC(=O)c2ccccc2OC)s1	0	0	0	0	13	0	0
FC(F)(F)c1cc(CCN2CCNCC2c2ccccc2)cc(C(F)(F)F)c1 (centres undefined)	-	-	0	-	-	0	-
C=CCC(CC(=O)NCCO)C(=O)NCCOC(=O)C(CC=C)Cc1ccc(F)cc1 (centres undefined)	-	-	0	-	-	0	-
COc1ccc(S(=O)(=O)N2CCOCC2)cc1NC(=O)CCNC(=O)c1ccc(Cl)cc1	-	-	0	0	-	0	-
O=C(Nc1ccc([N+](=O)[O-])cc1)C1CC1(c1ccccc1)c1ccccc1 (centres undefined)	0	0	0	0	0	0	-
O=C(/C=C/c1ccccc1Cl)Nc1cccnc1	0	0	0	0	16.4	0	20.7
CCNC(=S)NNC(=O)c1cc(-c2cccc(OC)c2)nc2ccccc12	0	0	0	0	0	0	-
COc1ccccc1/C=C1\SC(=S)N(CCC(=O)NNC(=O)c2ccccc2OC)C1=O	0	0	0	0	14	0	0
Cc1ccc(S(=O)(=O)N2C(c3cccs3)CC=C(C(=O)O)C2c2cccc(Cl)c2)cc1 (centres undefined)	-	-	0	-	-	0	-
O=C(NC(=S)Nc1ccccc1N1CCCC1)c1ccc(F)cc1	0	0	0	0	0	0	-
O=C(NCc1ccco1)C(c1ccco1)N(CCc1ccccc1)C(=O)Cn1nnc2ccccc21 (centres undefined)	0	0	0	0	25.9	0	27.6
SMILES	VHR inh abs	BJeLR lethal	ugtP null kill	PrPC TRFRET	SARS 3CLpro inh-1	RN4220 kill	SARS 3CLpro inh-2
COCCNC(=O)C(c1ccccc1)N(Cc1cccs1)C(=O)Cn1nnc2ccccc21 (centres undefined)	0	0	0	0	23.0	0	21.2
O=C(O)c1[nH]c2ccccc2c1C(c1cc(Br)ccc1O)c1c(C(=O)O)[nH]c2ccccc12	0	0	0	0	14	0	15
Cc1cc(Cl)ccc1OC(C)C(=O)Nc1ccc(S(=O)(=O)Nc2cnc3ccccc3n2)cc1 (centres undefined)	0	0	0	0	12	0	0
COc1ccc(C(=O)Nn2cnc3scc(-c4cccs4)c3c2=O)c(O)c1	-	0	0	0	14	0	0
Cc1ccc(CN(C(=O)Cn2nnc3ccccc32)C(C(=O)NCc2ccco2)c2cccs2)cc1 (centres undefined)	0	0	0	0	25.4	0	19.1
CCCSc1cc(NCCOC(=O)CCC)c([N+](=O)[O-])c2nonc12	0	0	0	0	0	0	-
CC(C)CC(NC(=O)c1[nH]cnc1C(=O)NC(Cc1ccccc1)C(=O)OCc1ccccc1)C(=O)OCc1ccccc1 (centres undefined)	-	-	0	-	-	0	-
CCCCOc1ccc(C(=O)Oc2cccnc2)cc1	0	0	0	0	19.3	0	14.1
CCN(C[C@H]1N[C@@](Cc2ccccc2)(C(=O)OC)[C@H]2C(=O)N(Cc3ccccc3)C(=O)[C@@H]12)C(=O)Nc1ccc(C)cc1	-	-	0	0	-	0	-
Cc1ccc(/C=C/C(=O)c2cc(Br)ccc2OC(=O)c2ccco2)cc1	0	0	0	0	23.1	0	32.4
O=C(O)C1=CC(c2csc3ccccc23)CC(OCCCCO)O1 (centres undefined)	-	-	0	-	-	0	-
COCCN1C(=O)NC(CCc2ccccc2)C(C(C)=O)C1C (centres undefined)	-	-	0	-	-	0	-
CN(C)S(=O)(=O)c1ccc(N2CCCC2)c(C(=O)NCC2COc3ccccc3O2)c1 (centres undefined)	-	0	0	0	-	0	-
O=C1C2C(c3ccccc3)C=CC(c3ccccc3)C2C(=O)N1c1cccnc1 (centres undefined)	0	0	0	0	20	0	70
CCC1CCC(N2CCN(c3ccc([N+](=O)[O-])cc3)CC2)CC1 (centres undefined)	0	0	0	0	13.5	0	0
CCN(CC)C(=O)Cn1cc(/C=C2\C(=O)NC(=O)N(c3ccccc3F)C2=O)c2ccccc21	0	0	0	0	17	0	23
O=C(CCl)N=c1sccn1Cc1ccc(Cl)cc1Cl	0	0	0	0	33.0	0	63.2
O=C(CC1C(=O)N(c2ccc(F)c(F)c2)CC1Cc1ccccc1)Nc1ccccc1 (centres undefined)	-	-	0	-	-	0	-
O=C(O)/C(=C\c1ccc(F)cc1)c1ccc(-c2ccccc2)cc1	0	0	0	0	13	0	0
Cc1cccc(CN2CCN(C(=O)CCl)CC2)c1	0	0	0	0	16.0	0	46.6
